According to ChEMBL document CHEMBL5308504, “Tm Shift (DSF) assay results for EUbOPEN Chemogenomics Library” (2023):
Several values for one entry are separate records, joined by “and”; a condition that tells them apart may be missing. Equal values may be shown once.

Tests used:
[1] = target: Bromodomain-containing protein 4 (Homo sapiens) (UniProt O60885); settings: Compound concentration 20.0 uM, Protein concentration 2.0 uM, Result type QC Liability
[2] = target: T1, Transcription intermediary factor 1-alpha (Homo sapiens) (UniProt O15164); settings: Compound concentration 20.0 uM, Protein concentration 2.0 uM, Result type QC Liability
T1 sequence (whole entry): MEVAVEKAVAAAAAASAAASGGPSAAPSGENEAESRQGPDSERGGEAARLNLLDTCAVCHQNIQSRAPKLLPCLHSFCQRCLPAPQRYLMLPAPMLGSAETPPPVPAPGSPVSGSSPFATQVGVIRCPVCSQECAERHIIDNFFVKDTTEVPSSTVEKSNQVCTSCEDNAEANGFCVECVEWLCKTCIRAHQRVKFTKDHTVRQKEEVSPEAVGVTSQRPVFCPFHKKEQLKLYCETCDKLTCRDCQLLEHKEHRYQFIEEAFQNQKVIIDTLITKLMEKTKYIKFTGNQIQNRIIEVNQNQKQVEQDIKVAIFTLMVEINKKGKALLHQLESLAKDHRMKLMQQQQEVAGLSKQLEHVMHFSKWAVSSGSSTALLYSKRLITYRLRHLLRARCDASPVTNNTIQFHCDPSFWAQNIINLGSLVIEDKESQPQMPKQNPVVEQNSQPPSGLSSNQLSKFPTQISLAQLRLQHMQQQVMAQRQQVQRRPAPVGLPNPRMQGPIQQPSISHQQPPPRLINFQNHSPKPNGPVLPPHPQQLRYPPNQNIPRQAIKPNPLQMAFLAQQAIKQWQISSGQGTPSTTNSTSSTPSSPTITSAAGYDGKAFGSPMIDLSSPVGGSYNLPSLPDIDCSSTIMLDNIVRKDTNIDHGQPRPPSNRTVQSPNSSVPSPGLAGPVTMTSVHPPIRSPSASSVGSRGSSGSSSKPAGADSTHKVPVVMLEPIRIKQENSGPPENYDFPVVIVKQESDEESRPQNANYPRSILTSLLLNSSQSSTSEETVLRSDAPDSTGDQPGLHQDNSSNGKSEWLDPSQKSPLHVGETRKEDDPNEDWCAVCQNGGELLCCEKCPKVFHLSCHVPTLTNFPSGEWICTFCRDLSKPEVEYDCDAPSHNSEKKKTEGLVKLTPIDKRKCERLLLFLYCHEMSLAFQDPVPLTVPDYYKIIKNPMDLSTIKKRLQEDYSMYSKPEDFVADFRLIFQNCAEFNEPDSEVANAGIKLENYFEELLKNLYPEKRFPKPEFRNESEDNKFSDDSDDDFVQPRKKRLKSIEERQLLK

SMILES	ΔTm [1]	ΔTm [2]
CC(C)(O)c1coc(S(=O)(=O)NC(=O)Nc2c3c(cc4c2CCC4)CCC3)c1	-0.92 °C	-0.55 °C
COc1cc(N2CCN(C)CC2)ccc1Nc1ncc2c(n1)N(C)c1ccccc1C(=O)N2CC(F)(F)F	-1.21 °C	-2.27 °C
CC(=O)Nc1ncc(CN2CCC[C@H](Cc3cc(C)nc(C)c3)C2)s1	0.62 °C	-2.22 °C
CN(C)[C@H]1C[C@H](n2cnc(-c3ccc(F)cn3)c2-c2ccnc3[nH]ccc23)C1	-2.13 °C	-2.35 °C
CCCCC[C@@](C)(O)/C=C/[C@H]1C(=O)CC(O)C1C/C=C\CCCC(=O)O (some centres not stated)	-1.7 °C	-0.59 °C
Nc1nc(-c2nn(Cc3ccccc3F)c3ncccc23)ncc1C1CC1	1.11 °C	0.4 °C
Cc1nc2c(cc1F)c(-c1nnc3c(n1)NC(=O)C3(C)C)nn2Cc1cccc(F)c1F	-0.37 °C	0.14 °C
CC[C@@H]1C(=O)N(C)c2cnc(Nc3ccc(C(=O)NC4CCN(C)CC4)cc3OC)nc2N1C1CCCC1	6.02 °C	0.07 °C
CC/C(=C(\c1ccccc1)c1ccc(OCCN(C)C)cc1)c1ccccc1	-4.1 °C	-5.01 °C
N#Cc1ccc(C#CC[C@@H](C#N)NC(=O)[C@H]2CCCCN2)cc1F	-1.11 °C	0.64 °C
C=CC[C@@H]1/C=C(\C)C[C@H](C)C[C@H](OC)[C@H]2O[C@@](O)(C(=O)C(=O)N3CCCC[C@H]3C(=O)O[C@H](/C(C)=C/[C@@H]3CC[C@@H](O)[C@H](OC)C3)[C@H](C)[C@@H](O)CC1=O)[C@H](C)C[C@@H]2OC	-1.85 °C	-0.9 °C
O=C(O)CCCN1CCC[C@H]1COc1ccc(Oc2ccc(Cl)cc2)cc1	-2.86 °C	-0.92 °C
CCS(=O)(=O)c1cc2cc(C[C@@](O)(CC(C)(C)c3ccc(F)cc3C(N)=O)C(F)(F)F)[nH]c2cn1	0.67 °C and -0.3 °C	0.3 °C and -2.64 °C
Cn1c(Nc2c(Cl)cccc2Cl)nc2ccc3nc[nH]c(=O)c3c21	-3.08 °C	-3.83 °C
CNc1ncc2cc(-c3ccc(-c4ncccc4F)cc3Cl)c(=O)n(C[C@H]3OC[C@H](N)CO3)c2n1	-2.59 °C	-3.59 °C
COc1cc2ncnc(Nc3cccc(O)c3)c2cc1OC	0.18 °C	-0.88 °C
Cc1cn([C@@H](C)CC#N)c(=O)c2cc(Cn3nc(C(F)F)cc3Cl)nn12	-0.88 °C	-2.22 °C
CSc1nc2c(c(=O)n(C)c(=O)n2C)n1C	-3.81 °C	-0.92 °C

SMILES	ΔTm [1]	ΔTm [2]
Fc1ccc(-c2c3cccc(C(F)(F)F)c3nn2Cc2ccc(F)cc2Cl)cc1	-3.53 °C	-1.16 °C
C[C@H](CCC(=O)O)[C@H]1CC[C@H]2[C@@H]3[C@H](O)C[C@@H]4C[C@H](O)CC[C@]4(C)[C@H]3C[C@H](O)[C@]12C	-2.7 °C	-2.48 °C
COc1ncc(-c2cc(-c3ncc(CN4C[C@@H](C)O[C@@H](C)C4)o3)c3cn[nH]c3c2)cc1NS(C)(=O)=O	0.37 °C	-1.87 °C
Clc1ccc(-c2nc3sccn3c2/C=N/OCc2ccc(Cl)c(Cl)c2)cc1	-1.58 °C	-1.95 °C
Cn1cc(C(=O)O)c2ccc(N3CCC(OCc4c(-c5c(Cl)cccc5Cl)noc4C4CC4)CC3)cc21	-1.74 °C	-2.91 °C
Cc1cc(-c2cc3ncccc3c(OC[C@H]3CCCNC3)n2)ccc1N(C)C	-2.56 °C	-2.49 °C
CCN(C(=O)c1cc(F)ccc1Oc1cncnc1N1CC2(CCN(C[C@H]3CC[C@H](NS(=O)(=O)CC)CC3)CC2)C1)C(C)C	-1.64 °C	-1.14 °C
CS(=O)(=O)NCC[C@H](NC(=O)c1cncc2c1cnn2-c1ccc(F)cc1)c1ccnc(S(C)(=O)=O)c1	-0.38 °C	0.28 °C
CN[C@@H](C)C(=O)N[C@H](C(=O)N1CCC[C@H]1C(=O)Nc1sc(-c2ncco2)nc1-c1ccccc1)C1CCCCC1	-2.68 °C	-2.9 °C
Cc1ccc(-n2nc(C(C)(C)C)cc2NC(=O)Nc2ccc(OCCN3CCOCC3)c3ccccc23)cc1	0 °C and -1.27 °C	-0.19 °C and -3.17 °C
CCc1ccccc1C(=O)Nc1n[nH]c2c(C)c(F)c(C3C(C#N)=C(C)N(C)C(C)=C3C#N)cc12	-3.05 °C	-0.71 °C
CN(C)c1ccc(-c2cc3ncccc3c(OCCCCO)n2)cc1	-2.64 °C	-3.64 °C
CN(C)[C@H]1CCc2nc(NC(=O)c3cccc(Cn4cc(-c5ccc(C#N)cc5)cn4)c3)sc2C1	-1.88 °C	-2.75 °C
CN1C(=O)c2ccccc2N(C)c2nc(Nc3cnn(C4CCNCC4)c3)ncc21	3.95 °C	-1.94 °C
CC(=O)Nc1nc(CN2CCC[C@H](Cc3cc(C)nc(C)c3)C2)cs1	0.35 °C	-1.42 °C
O=C(NC1CCNCC1)c1n[nH]cc1NC(=O)c1c(Cl)cccc1Cl	-0.14 °C	-1.34 °C
COc1cc(Cl)c(C(=O)N[C@@H](CN[C@H]2CC[C@@H](N)CC2)Cc2ccc(C#N)cc2)cc1-c1ccc(CN[C@H](C)c2ccc(C)cc2)o1	-1.12 °C	-2.42 °C
C[C@@H](Oc1cc(-n2cnc3ccc(OC4CCN(C)CC4)cc32)sc1C(N)=O)c1ccccc1Cl	-2.01 °C	-2.55 °C
